Assay outcomes: PubChem BioAssay, The Scripps Research Institute Molecular Screening Center
A selection: hits, their analogues and other compounds. The true share with any hit is near 4.8%.
SMARCA2 act = SMARCA2 (BRM) function activators, primary screen, cell-based, luminescence, high throughput. MG213 cells, MMTV-luciferase reporter, dexamethasone, overnight. activation, % at 9.1 µM. 370,000 tested, 1% active; in the data active means activation above about 7.8%;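 further: 0% = vehicle wells and 100% = reference activator wells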
DAX1 inh-1 = DAX1 (NR0B1) inhibitors, primary screen, cell-based, HEK293, Gal4-DAX1, luciferase luminescence | HEK293 Gal4-DAX1 luciferase reporter | 340,000 tested, 0.99% active | AID 504766, 2011 | inhibition, % at 6.75 µM | Nuclear receptor subfamily 0 group B member 1 (Homo sapiens), P51843;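 active means inhibition above the mean over all tested compounds plus 3 SD, cut at about 4.2% in these data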;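 further: 0% = DAX1-transfected cells with DMSO and 100% = empty-vector control cells with DMSO; inhibition shows as a rise in luminescence from relieved DAX1 repression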
Target sequence (P51843 207-470 limits assumed): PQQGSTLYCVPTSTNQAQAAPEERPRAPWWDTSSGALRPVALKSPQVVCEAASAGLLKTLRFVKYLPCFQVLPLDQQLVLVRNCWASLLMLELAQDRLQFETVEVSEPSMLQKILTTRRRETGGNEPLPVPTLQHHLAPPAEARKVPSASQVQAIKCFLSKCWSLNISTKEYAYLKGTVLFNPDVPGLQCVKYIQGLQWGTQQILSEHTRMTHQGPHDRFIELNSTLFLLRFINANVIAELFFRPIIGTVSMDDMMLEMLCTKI
hcDAF-12 act = H. contortus DAF-12 nuclear receptor activators, primary screen, cell-based, luminescence, HEK293, lit1-tk-luc reporter; HEK293 hcDAF-12 lit1-tk-luc reporter; 0% DMSO, 100% Δ7-dafachronic acid; activation, % at 6.8 µM; 370,000 tested, 1.4% active; AID 652067, 2013;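 active means activation above the mean of all tested compounds plus 3 SD, cut at about 5.5% in these data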;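 further: 100% = response to 3 µM Δ7-dafachronic acid high control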
DAX1 inh-2 = DAX1 (NR0B1) inhibitors on StAR promoter, primary screen, cell-based, luminescence, SF-1 (NR5A1), full-length DAX-1 | HEK293T StAR-luciferase reporter, SF-1/DAX-1 repression relief | inhibition, % at 6.8 µM | 370,000 tested, 1.1% active | AID 652010, 2013;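 active means inhibition above the mean over all tested compounds plus 3 SD, cut at about 3.6% in these data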;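 further: 0% = DAX-1 cells with DMSO and 100% = cells lacking DAX-1 with DMSO; higher inhibition means more luminescence from relief of DAX-1 repression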
ssDAF-12 act = S. stercoralis DAF-12 nuclear receptor activators, primary screen, cell-based, luminescence, HEK293, GRIP1 co-expression, lit1-tk-luc. AID 652126, 2013. 370,000 tested, 1% active. activation, % at 6.8 µM. Nuclear hormone receptor DAF-12 (Strongyloides stercoralis). HEK293 ssDAF-12/GRIP1 lit1-tk-luc reporter; % of 3 µM dafachronic acid response;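 active means activation above the mean over all tested compounds plus 3 SD, cut at about 0.9% in these data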;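 further: 0% = DMSO-only wells and 100% = 3 µM delta7-dafachronic acid wells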
hgDAF12 agonist = H. glycines DAF-12 receptor agonists, primary screen, cell-based, luminescence, HEK293, GAL4 fusion, UAS-luciferase. activation, % at 6.8 µM. AID 687014, 2013. 370,000 tested, 1.8% active. HEK293 GAL4-hgDAF12 UAS-luciferase reporter, agonist luminescence; normalized to butyrate control. Nuclear hormone receptor DAF-12 (Heterodera glycines), GAL4 fusion;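 active means activation above a cutoff set at the mean of all screened compounds plus 3 SD, cut at about 10% in these data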;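 further: 0% = DMSO wells and 100% = sodium butyrate wells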
DAX1 inh confirm = DAX1 (NR0B1) inhibitors relieving SF-1 repression, confirmation, cell-based, luminescence, HEK293T, full-length DAX-1, SF-1 activated StAR promoter; 2,400 tested, 87% active; inhibition, % at 6.8 µM; HEK293T StAR-promoter luciferase reporter, SF-1/DAX-1 repression; shares compounds with DAX1 inh-2;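 active means inhibition above the average of every tested compound plus 3 SD, cut at about 3.8% in these data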;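 further: 0% = DAX-1 cells with DMSO and 100% = no DAX-1 control cells with DMSO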
SF1 mutant ctr = StAR reporter signal changes without DAX1, counter-screen for DAX1 inhibitor project, cell-based, luminescence, AF-2 mutant SF-1, transactivation; shares compounds with DAX1 inh-2; HEK293 StAR-luciferase, SF-1 AF2 mutant; inhibition, % at 6.8 µM; 2,400 tested, 78% active;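 active means inhibition above the mean of all tested compounds plus 3 SD, cut at about 3% in these data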;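 further: 0% = DAX-1 transfected cells with DMSO and 100% = cells without DAX-1 with DMSO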
SMARCA2 conf = SMARCA2 (BRM) function activators, confirmation, cell-based, luminescence, triplicate; 3,500 tested, 30% active; activation, % at 9.1 µM; MG213 cells, MMTV-luciferase with dexamethasone, overnight; MG213 cells expressing E1A, Rb sequestered; DMSO wells 0%, reference activator 100%; shares compounds with SMARCA2 act;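 active means activation above its plate's cutoff, the mean activation of tested wells plus 3 SD, cut at about 7.9% in these data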
VP16 Luc act = GAL4-VP16 luciferase reporter activation, counter-screen for SMARCA2 (BRM) activator project, cell-based, pG5luc, luminescence, high throughput | shares compounds with SMARCA2 act | HEK293 GAL4-VP16 pG5luc reporter; scaled: DMSO wells 0%, SAHA wells 100% | activation, % at 9.1 µM | 3,500 tested, 41% active | AID 686939, 2013;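 active means activation above the solvent-only control well mean plus 3 SD, averaged across control plates, cut at about 5.2% in these data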
LXRb hcDAF ctr = LXR agonists, Gal4 luciferase reporter, confirmation, counter-screen for hcDAF-12 agonist project, cell-based, luminescence, HEK293, H. contortus campaign | AID 743027, 2013 | HEK293 Gal4-LXR tk-luc reporter, 24 h; normalized: DMSO 0%, positive control 100% | shares compounds with hcDAF-12 act | 3,400 tested, under 10 active | activation, % at 6.8 µM;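 active means mean percent activation of the reporter above a cutoff set as the average over tested compounds plus their standard deviation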
Target sequence (P55055 whole entry, looked up, the tested form may be a part): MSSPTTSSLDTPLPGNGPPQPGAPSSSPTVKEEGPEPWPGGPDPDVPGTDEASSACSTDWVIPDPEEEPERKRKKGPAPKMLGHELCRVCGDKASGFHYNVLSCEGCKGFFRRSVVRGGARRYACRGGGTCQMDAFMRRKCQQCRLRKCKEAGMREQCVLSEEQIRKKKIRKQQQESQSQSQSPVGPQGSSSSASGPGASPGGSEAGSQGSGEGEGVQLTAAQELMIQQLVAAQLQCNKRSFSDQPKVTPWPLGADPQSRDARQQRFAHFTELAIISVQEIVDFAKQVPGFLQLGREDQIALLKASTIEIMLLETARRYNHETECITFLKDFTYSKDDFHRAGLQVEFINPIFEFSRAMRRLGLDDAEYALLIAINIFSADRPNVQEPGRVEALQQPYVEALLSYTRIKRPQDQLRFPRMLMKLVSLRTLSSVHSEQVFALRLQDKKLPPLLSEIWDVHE
hcDAF12 ag = H. contortus DAF-12 receptor agonists, confirmation, cell-based, luminescence, HEK293, lit1-tk-luc, triplicate; shares compounds with hcDAF-12 act; HEK293 hcDAF-12 lit1-tk-luc reporter; % of Δ7-dafachronic acid response; activation, % at 6.8 µM; 3,400 tested, 61% active;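 active means mean activation across triplicate tests above the threshold derived from the earlier primary screen, cut at about 5.5% in these data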;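 further: 0% = DMSO only wells and 100% = 3 µM Δ7-dafachronic acid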
Starred values were filed as active, the others as inactive; · = no result given.

SMILES | SMARCA2 act | DAX1 inh-1 | hcDAF-12 act | DAX1 inh-2 | ssDAF-12 act | hgDAF12 agonist | DAX1 inh confirm | SF1 mutant ctr | LXRb hcDAF ctr | hcDAF12 ag | others
CN(Cc1ccccc1)C(=O)OCc1cn(Cc2cccc(F)c2)nn1 | -1 | · | 0 | 0 | -1 | 0 | · | · | · | ·
Clc1cnc(N/N=C/c2ccco2)c(Cl)c1 | 5 | 1 | 7.9* | 4.8* | 0 | 11* | 14* | 8.8* | 1 | 8.0*
N#Cc1ccsc1NC(=O)CSc1nncs1 | 6 | 1 | 9.4* | 8.4* | 0 | 16* | 11* | 5.2* | 1 | 11*
Cc1ccc(-n2nc3ccc(NC(=O)C(C)C)cc3n2)cc1 | 4 | 2 | 9.8* | 5.1* | 1.0* | 17* | 16* | 7.7* | 2 | 6.8*
COc1ccc(NC(=O)c2nc3ccccc3s2)cc1 | 3 | -1 | 17* | 5.0* | 2.5* | 10 | 13* | 8.2* | 2 | 15*
CN(C(=O)c1ccco1)c1nc2c(s1)CCCC2 | 1 | 1 | 8.6* | 5.1* | 1.6* | 12* | 16* | 6.4* | 1 | 8.3*
CCOc1ccc(CCNC(=O)c2cc3ccsc3n2C)cc1OCC | -1 | · | -6 | -2 | -2 | -3 | · | · | · | ·
Oc1cccc(/C=N/Nc2cccc3cccnc23)c1 | 7 | 3 | 21* | 5.7* | 3.7* | 23* | 20* | 10* | 2 | 25*
CC(=O)Nc1ccc(NC(=O)CN2C(=O)COc3ccc(S(=O)(=O)N4CCOCC4)cc32)cc1 | 1 | 1 | 0 | 0 | -1 | 1 | · | · | · | ·
CCC(=O)c1ccc(/C=C/c2nc3ccccc3n2C)o1 | 2 | 0 | 6.9* | 4.7* | 1.4* | 25* | 8.8* | 5.4* | 1 | 6.7*
COc1cc2ccccc2cc1C(=O)Nc1ccccc1N1CCCC1 | -2 | -1 | 4 | 0 | 0 | 0 | · | · | · | ·
Cc1cccc(OCC(=O)Nc2nccs2)c1C | 3 | 2 | 8.6* | 12* | 1 | 12* | 13* | 8.0* | 1 | 6.4*
CC(C)c1ccc(S(=O)(=O)N2CCC(C(=O)N3CCC3)CC2)cc1 | -1 | -1 | -1 | -1 | -1 | -3 | · | · | · | ·
Cc1cccc(S(=O)(=O)Nc2nc3ccccc3nc2NCC2CCCO2)c1 (configuration not stated) | 0 | 0 | -1 | 0 | -2 | 3 | · | · | · | ·
O=C1NC2c3ccccc3CC2O1 (configuration not stated) | 1 | 1 | 1 | 0 | -1 | 1 | · | · | · | ·
C=CCc1cccc(C=NNC(=O)c2ccco2)c1O | -5 | · | -2 | -4 | -1 | 0 | · | · | · | ·
Cc1ccc(S(=O)(=O)N2CC3(COC(C)(C)OC3)C[C@H]2CON2C(C)(C)CCCC2(C)C)cc1 | · | · | -3 | · | -2 | -1 | · | · | · | ·
COc1ccc(CCN2CCCC(CN(C)C(=O)c3ccoc3)C2)cc1 (configuration not stated) | 3 | 0 | 7.2* | 10* | 0 | 13* | 8.8* | 5.5* | 0 | 2
O=C1NC(c2ccccc2Cl)Nc2ccccc21 (configuration not stated) | -6 | 0 | -1 | 1 | -1 | 1 | · | · | · | ·
O=C1NC(c2ccc(Cl)cc2)=COc2ccccc21 | -3 | 1 | 0 | 1 | 0 | -2 | · | · | · | ·
Cc1cccc(/C=N/Nc2nncc3ccccc23)c1 | 12* | 0 | 12* | 14* | 1 | 18* | 12* | 4.9* | 2 | 12* | SMARCA2 conf=14*;VP16 Luc act=8.8*
CN(C)c1ccc(/C=N/NC(=O)c2ccco2)cc1 | 5 | 0 | 10* | 4.6* | 1.2* | 14* | 14* | 7.1* | 1 | 5
COc1ccc2oc(C(=O)NCC3CCCO3)c(C)c2c1 (configuration not stated) | 3 | 1 | 12* | 6.5* | 1 | 6 | 5.1* | 2 | 1 | 6.5*
Cc1ccc(C(=O)OCC(=O)NCC2COc3ccccc3O2)cc1 (configuration not stated) | -2 | 0 | 0 | 1 | 1 | 0 | · | · | · | ·
COC(=O)c1cc2c(c3c4ccccc4n(S(=O)(=O)c4ccccc4)c13)C(=O)N(Cc1ccc(N(C)C)cc1)C2 | 2 | · | 1 | -1 | -1 | 1 | · | · | · | ·
